D2 PAM-1: human D2 receptor positive allosteric modulation | DiscoveRx D2 beta-arrestin cells, luminescence, 90 min; 100% = 57 uM dopamine signal | 360,000 tested, 0.23% active | potentiation, % (concentration not given with the values) | P14416 | AID 624464; in the data active means potentiation above about 50%; inconclusive means mostly about 30% to 49%
Target sequence (P14416 whole entry, looked up): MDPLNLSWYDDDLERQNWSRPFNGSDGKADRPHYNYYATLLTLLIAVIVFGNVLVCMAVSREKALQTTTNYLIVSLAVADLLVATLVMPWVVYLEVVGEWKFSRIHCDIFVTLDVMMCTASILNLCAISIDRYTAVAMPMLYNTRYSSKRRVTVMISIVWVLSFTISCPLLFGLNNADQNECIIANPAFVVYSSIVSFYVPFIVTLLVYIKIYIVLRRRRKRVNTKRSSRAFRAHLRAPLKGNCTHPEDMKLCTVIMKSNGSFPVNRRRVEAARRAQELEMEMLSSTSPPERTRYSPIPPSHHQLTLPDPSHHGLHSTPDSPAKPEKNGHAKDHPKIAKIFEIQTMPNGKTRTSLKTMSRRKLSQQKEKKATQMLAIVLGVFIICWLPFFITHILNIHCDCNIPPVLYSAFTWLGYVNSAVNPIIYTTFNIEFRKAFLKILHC
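PathHunter beta-arrestin assay in DiscoveRx D2 cells. Compounds were added with an EC20 of dopamine (50 nM final) for 90 min at 37 deg C. Luminescence was read 1 h after detection reagent, with 57 uM dopamine as the EC100 control.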
D2 PAM-2: positively modulates the human D2 dopamine receptor allosterically; HEK293 T-REx D2, calcium flux, EC20 dopamine potentiation; potentiation, % at 10 µM; 340,000 tested, 0.34% active; AID 485347;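 active means potentiation over 3 SD above the plate norm, cut at about 30% in these data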; further: 0% is about no effect
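Calcium flux readout, no-wash dye, 1 read/s. Inducible HEK293 Trex D2 line, overnight 30 C. Compound alone 180 s (agonist flags), then EC20 dopamine, another 180 s to score potentiation.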
D2 antagonist: D2 dopamine receptor (human) antagonism. P14416. HEK293 TREx D2 cells, calcium flux, dopamine EC80. inhibition, % at 10 µM. 340,000 tested, 2% active; in the data active means inhibition above about 30%; inactive means below that, where a call was filed; further: 0% is about no effect
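Calcium mobilization kinetics were recorded at 1 s intervals in tetracycline-induced HEK293 T-REx D2 cells, first for 180 s after compound addition and then 180 s after EC80 dopamine.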
D2 ag-1: activates the human D2 dopamine receptor; P14416; HEK293 T-REx D2 cells, calcium flux agonist mode; activation, % at 2 µM; 340,000 tested, 0.53% active; AID 485358;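 active means activation over 3 SD above normal in the single-dose calcium agonist read, cut at about 30% in these data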; further: 0% is about no effect
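Calcium-flux readout, 1 cycle/sec over 180 s following compound pin transfer, in inducible HEK293 Trex D2 cells (force-coupled); dopamine controls included. Positive calcium responses during this window marked compounds as potential agonists.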
D2 ag-2: human D2 receptor agonism in beta-arrestin assay | AID 624465 | DiscoveRx PathHunter D2 beta-arrestin, luminescence, 90 min; 100% = 57 uM dopamine signal | 360,000 tested, 0.084% active | activation, % (no concentration beside the values); in the data active means activation above about 40%; inconclusive means between about 15% and that limit
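Agonist mode: compounds alone added to overnight-plated D2 PathHunter cells for 90 min at 37 C, with 57 uM final dopamine (EC100) defining full response. Beta-arrestin recruitment detected by chemiluminescent reagent, read after 1 h at ambient temperature.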
Starred values were filed as active, the others as inactive. Sampled rows, rich in hits. Any-hit rate of the full collection: about 2.4%.

What do the screens show for `Cc1cccc(CCNC(=O)c2ccc3c(c2)nc2n3CCCCC2)c1`?
D2 PAM-2: -0.5

Results for COc1ccccc1CN1C[C@@H]2C[C@@H](C3=Cc4cc(Cl)ccc4OC3)N3CCC[C@@]23C1=O ?
D2 PAM-1: -1.6; D2 PAM-2: 5.9; D2 antagonist: 30.6*; D2 ag-1: 1.1; D2 ag-2: -1.4

How did CCCCC1=CC2=C(c3ccco3)C(=O)C(C)(OC(=O)c3ccc(OC)cc3)C(=O)C2=CN1Cc1ccccc1 (stereo not given) do in these assays?
D2 PAM-1: 9.5; D2 PAM-2: -7.0; D2 antagonist: 5.2; D2 ag-1: 0.4; D2 ag-2: 3.3

How did CCOC(=O)N1CCN(C(=O)c2ccc(OC)c(OC)c2)CC1 do in these assays?
D2 PAM-1: -12.0; D2 PAM-2: -4.2; D2 antagonist: -12.6; D2 ag-1: -1.2; D2 ag-2: -2.5

What do the screens show for `CCNCc1ccccc1OCc1ccccc1`?
D2 PAM-1: -10.0; D2 PAM-2: -10.0; D2 antagonist: 5.7; D2 ag-1: 0.2; D2 ag-2: -1.5

What do the screens show for `COc1ccc(F)cc1C(=O)C1CCCN(Cc2cnc(N3CCCC3)s2)C1` (stereo not given)?
D2 PAM-1: -6.6; D2 PAM-2: -23.9; D2 antagonist: 66.0*; D2 ag-1: -1.4; D2 ag-2: -2.2

Results for CCc1cc2cc3c(cc2nc1SCC(=O)Nc1cc(C)on1)OCO3 ?
D2 PAM-1: -7.9; D2 PAM-2: -1.8; D2 antagonist: 31.9*; D2 ag-1: 0.0; D2 ag-2: -1.1

How did Cc1sc2nc(C3CC3)nc(SCC(=O)N3CCc4ccccc4C3)c2c1C do in these assays?
D2 PAM-1: -23.6; D2 PAM-2: -3.0; D2 antagonist: -18.8; D2 ag-1: 1.2; D2 ag-2: 0.3

What do the screens show for `Cc1ccc(C)c(N2CCN(C(=O)CCc3nnc4n(C)c(=O)c5ccccc5n34)CC2)c1`?
D2 PAM-2: 1.3; D2 ag-1: 0.5

How did CCn1cc(C(=O)NCC(=O)OC)c2cc(OC)c(OC)cc2c1=O do in these assays?
D2 PAM-1: 8.9; D2 PAM-2: -1.0; D2 antagonist: 1.6; D2 ag-1: -0.1; D2 ag-2: -1.4

Results for CCN1CCN(c2cc(C)c3cc(NC(=S)NCCCN4CCc5ccccc5C4)ccc3n2)CC1 ?
D2 PAM-1: -14.5; D2 PAM-2: -32.0; D2 antagonist: 52.6*; D2 ag-1: 0.6; D2 ag-2: -2.9

What do the screens show for `Cc1ccccc1Nc1c(-c2ccc(Br)o2)nc2ccc(Cl)cn12`?
D2 PAM-2: 8.7; D2 ag-1: 2.9

What do the screens show for `COc1ccc(S(=O)(=O)Nc2ccc3c(c2)CCCN3S(=O)(=O)c2ccc(C)cc2)cc1F`?
D2 ag-1: -0.4

What do the screens show for `Cc1onc(-c2ccccc2)c1C(=O)OCCOc1ccccc1F`?
D2 PAM-1: -3.8; D2 PAM-2: 2.5; D2 antagonist: 37.6*; D2 ag-1: 1.7; D2 ag-2: 0.2

How did O=C(Cc1c(F)cccc1Cl)NC1CCN(Cc2ccccc2)CC1 do in these assays?
D2 PAM-1: -52.0; D2 ag-2: -6.7

Results for S=C(NC1CCCCC1)NC1CC2CCC(C1)N2Cc1ccccc1 (stereo not given) ?
D2 PAM-1: -22.9; D2 PAM-2: -8.9; D2 antagonist: 76.9*; D2 ag-1: 1.2; D2 ag-2: -5.5

Results for CC1(C)Cc2ccccc2-c2nnc(-c3ccc4ccccc4n3)n21 ?
D2 PAM-1: -5.4; D2 PAM-2: 44.3*; D2 antagonist: -0.4; D2 ag-1: 0.4; D2 ag-2: 0.9

How did COc1cccc(C(=O)c2cn(CC(=O)NCc3ccccc3)c3nc(C)ccc3c2=O)c1 do in these assays?
D2 PAM-2: 11.4; D2 ag-1: 0.6

What do the screens show for `OCCC1CN(Cc2ccc(F)cc2Cl)CCN1CCc1ccccc1` (stereo not given)?
D2 PAM-1: -23.7; D2 PAM-2: -17.5; D2 antagonist: 29.6; D2 ag-1: 0.4; D2 ag-2: 3.4

Results for CSc1nc(C)cc(Nc2c(C)cc(C)cc2C)n1 ?
D2 PAM-2: 13.4; D2 ag-1: 1.2

What do the screens show for `COc1cc(NS(C)(=O)=O)cc(OC)c1OC`?
D2 PAM-1: 1.6; D2 PAM-2: 1.0; D2 antagonist: 30.4*; D2 ag-1: 0.3; D2 ag-2: 2.5

Results for Cc1c(Br)c([N+](=O)[O-])nn1CC(=O)Nc1nccs1 ?
D2 PAM-1: -3.3; D2 PAM-2: 52.4*; D2 antagonist: -2.0; D2 ag-1: 0.1; D2 ag-2: -2.1

How did CCN1CCc2c(sc(NC(=O)c3ccc(S(=O)(=O)N(CCOC)CCOC)cc3)c2C(N)=O)C1 do in these assays?
D2 PAM-2: -3.6; D2 ag-1: -0.3

Results for Cc1ccc(CNC(=O)c2cc(C3CC3)nc3c2cnn3C(C)C)cc1 ?
D2 PAM-1: -42.5; D2 PAM-2: -36.9; D2 antagonist: 39.3*; D2 ag-1: -1.2; D2 ag-2: 2.3

Results for CCC(Sc1nc2cc(OC)c(OC)cc2c(=O)n1Cc1ccc(Cl)cc1)C(=O)NCCOC (stereo not given) ?
D2 PAM-2: 8.5; D2 ag-1: 0.6

Results for O=C(CCn1c(=O)sc2ccccc21)NCc1ccco1 ?
D2 PAM-1: -23.4; D2 PAM-2: -16.8; D2 antagonist: 41.8*; D2 ag-1: 0.3; D2 ag-2: -9.5

Results for COc1ccc2nc(NC(=O)C3CC(=O)N(c4ccccc4)C3)sc2c1 (stereo not given) ?
D2 PAM-1: -7.4; D2 PAM-2: 5.6; D2 antagonist: 31.2*; D2 ag-1: -0.3; D2 ag-2: -1.2

What do the screens show for `Cc1cc(SCC(=O)N/N=C/c2ccc(O)c(O)c2O)c(C)cc1Br`?
D2 PAM-1: 56.8*; D2 PAM-2: -2.5; D2 antagonist: -13.9; D2 ag-1: -0.6; D2 ag-2: inconclusive

What do the screens show for `Cc1ccn2c(NC3CCCCC3)c(C)nc2c1`?
D2 PAM-1: -4.6; D2 PAM-2: -4.2; D2 antagonist: 34.6*; D2 ag-1: 0.1; D2 ag-2: 0.9

What do the screens show for `CC(=O)NC1CCCC(NC(C)=O)C1` (stereo not given)?
D2 PAM-1: -4.2; D2 ag-2: 1.4

What do the screens show for `COc1ccc(Cn2c(=O)[nH]c3cc(C(=O)NC4CCN(Cc5ccccc5)CC4)ccc32)cc1`?
D2 PAM-1: -23.5; D2 PAM-2: -24.1; D2 antagonist: 75.5*; D2 ag-1: -0.3; D2 ag-2: 2.4

How did c1ccc(COc2ccc(OCCCCN3CCCC3)cc2)cc1 do in these assays?
D2 PAM-1: -23.2; D2 PAM-2: 0.6; D2 antagonist: -1.8; D2 ag-1: 2.6; D2 ag-2: -6.3

Results for CCC(=O)Nc1ccc(CC)cc1-c1nc2ccccc2n(CC(=O)Nc2cccc(Cl)c2)c1=O ?
D2 PAM-2: -6.6

Bioassay records as filed in PubChem.
